Bioassay records (PubChem)
SENP6 inh: blocks the human protease SENP6; Q9GZR1; inhibition, % at 10 µM; Recombinant SENP6 catalytic domain, aminoluciferin luminescence; actives 1.8% (n = 330,000);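 active means inhibition above about 50% at the single tested dose, limit read from the data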;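 further: plate controls were DMSO wells with enzyme for no effect and DMSO wells lacking enzyme for full effect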
SENP7 inh: blocks the human protease SENP7; Q9BQF6; recombinant SENP7, Z-RLRGG-aminoluciferin luminescence, 40 min; inhibition, % at 5 µM; actives 1.5% (n = 330,000);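 active means inhibition above about 50% at the single test dose, limit read from the data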;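 further: plate controls were DMSO with enzyme for no effect and no enzyme buffer wells for full effect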
Target sequence (Q9BQF6 706-1050 limits assumed): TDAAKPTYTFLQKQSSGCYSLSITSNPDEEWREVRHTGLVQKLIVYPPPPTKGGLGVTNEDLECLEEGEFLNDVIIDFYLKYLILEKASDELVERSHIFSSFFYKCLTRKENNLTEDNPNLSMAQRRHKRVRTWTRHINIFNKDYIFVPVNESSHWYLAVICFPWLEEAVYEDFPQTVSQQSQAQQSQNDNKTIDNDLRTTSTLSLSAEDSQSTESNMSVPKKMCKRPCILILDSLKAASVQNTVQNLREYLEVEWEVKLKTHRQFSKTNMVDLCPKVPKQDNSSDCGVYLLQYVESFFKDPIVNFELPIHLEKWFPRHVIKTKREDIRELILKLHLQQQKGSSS
SENP8 block-1: inhibitors of human SENP8 protease; Q96LD8; recombinant SENP8, Nedd8 substrate fluorescence; inhibition, % at 20 µM; actives 0.64% (n = 360,000); in the data active means inhibition mostly above about 40%, no sharp cut-off; inactive means mostly below about 27%
Target sequence (Q96LD8 whole entry, looked up): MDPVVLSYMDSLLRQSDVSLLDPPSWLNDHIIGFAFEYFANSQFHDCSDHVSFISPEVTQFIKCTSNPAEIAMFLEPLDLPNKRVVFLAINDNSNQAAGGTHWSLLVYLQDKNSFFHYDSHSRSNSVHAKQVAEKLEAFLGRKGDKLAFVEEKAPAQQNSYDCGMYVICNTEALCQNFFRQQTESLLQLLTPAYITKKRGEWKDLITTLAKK
HSP90 inh: inhibitors of HSP90 luciferase refolding in rabbit reticulocyte lysate | luciferase refolding luminescence, 3 h | inhibition, % at 5.6 µM | actives 0.91% (n = 290,000) | AID 1789;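 active means inhibition above the screen-wide mean plus 3 SD, computed separately per campaign, cut at about 16% in these data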;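 further: 0% = DMSO wells and 100% = 60 µM geldanamycin wells; inhibitors lower the luminescence because luciferase stays unfolded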
SENP8 block-2: blocks the human protease SENP8; Q96LD8; purified SENP8, Z-RLRGG-aminoluciferin cleavage, luminescence; inhibition, % at 10 µM; actives 1.2% (n = 330,000); AID 2540; in the data active means inhibition above about 50%
HSP90 inh confirm: HSP90 inhibition, confirmation assay | shares compounds with HSP90 inh | rabbit reticulocyte lysate, luciferase refolding luminescence, 3 h | inhibition, % at 5.9 µM | actives 64% (n = 2,300) | AID 1846; in the data active means inhibition above about 18%;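 further: 0% = vehicle wells and 100% = reference inhibitor wells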
FLuc counter: blocks native firefly luciferase in HSP90 counter-screen; shares compounds with HSP90 inh; purified native firefly luciferase, luminescence; inhibition, % at 5.9 µM; actives 48% (n = 2,300);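 active means inhibition above the mean inhibition of all tested sample wells plus 3 SD, cut at about 10% in these data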;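 further: 0% = DMSO with luciferase and 100% = wells lacking luciferase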
An asterisk follows results filed as active; i = inactive; nt = no result given. Shown are actives, neighbours in structure and some others; about 2.7% of the full set was active somewhere.

SMILES	SENP6 inh	SENP7 inh	SENP8 block-1	HSP90 inh	SENP8 block-2	HSP90 inh confirm	FLuc counter
Cc1cc(C)n(-c2ccc(C(=O)Nc3nc4ccccc4s3)cc2)n1	22	29	-300	-5	-8	nt	nt
Cc1ccc(C)c(S(=O)(=O)N2CCCCC2CCNC(=O)C(=O)NC2CC2)c1 (stereo not drawn)	-7	-5	8	nt	24	nt	nt
CCCCOC(=O)Nc1nnc(CC)s1	-28	0	12	29*	4	1	-20
CC(C)(C)c1ccc(-c2conc2N)cc1	31	18	14	69*	7	-5	-14
Cc1ccc(NC(=O)C2COc3ccccc3O2)cc1 (stereo not drawn)	0	-22	18	3	0	nt	nt
COC(=O)c1cn[nH]c1NC(=S)Nc1ccc(Cl)c(Cl)c1	37	41	14	37*	-16	44*	44*
Cc1ccc(-c2nc(-c3cccnc3)sc2CC(=O)O)cc1	-8	2	-64	1	-3	nt	nt
Cc1ccc(C)c(S(=O)(=O)N2CCC(c3nc4c(nnn4Cc4ccc5c(c4)OCCO5)c(=O)[nH]3)CC2)c1	-16	-2	16	21*	12	25*	-4
CCCc1ccc(C(=O)NNC(=O)c2ccc(Br)cc2)cc1	-8	2	18	-2	8	nt	nt
CCOc1ccc(Nc2nc(N)c3ccccc3n2)cc1	96*	101*	-13	60*	96*	74*	61*
C=CCOc1ccccc1CNc1ccc2c(c1)OCCO2	33	2	-379	67*	19	73*	69*
CCc1nnc(NC(=O)c2ccc(OC)cc2OC)s1	-24	-1	-3	21*	-14	47*	43*
CC1CN/C(=C\C(=O)c2ccc(Cl)cc2)C(=O)N1 (stereo not drawn)	-11	-5	12	22*	-20	40*	24*
COc1ccccc1C(=O)NC(=S)Nc1cccnc1Cl	16	4	12	55*	7	23*	12*
Cc1cc(-c2ccc(N3CCOCC3)cc2)nc2ccccc12	8	8	-413	0	-6	nt	nt
Cn1cnnc1SCC(=O)Nc1sc2c(c1C(N)=O)CCC2	-46	-1	-8	22*	3	5	-6
COCC(C)n1c(C)cc(C(=O)Cn2nc(C(=O)O)c3ccccc3c2=O)c1C (stereo not drawn)	9	-12	17	42*	-8	52*	-11
Cc1cccc(-c2cc3nc4c(c(N5CCC6(CC5)OCCO6)n3n2)CCCC4)c1	-33	-7	-214	1	-11	nt	nt
CN1CCC(=O)N([C@H](COc2ccccc2)Cc2ccccc2)CC1	3	-2	8	-5	-5	nt	nt
Cc1[nH]nc(SCC(=O)N2CCCCC2)c1[N+](=O)[O-]	1	-1	2	9	-2	nt	nt
CC1CCN(C(=O)N2c3ccccc3Sc3ccccc32)CC1	-4	4	9	19*	4	8	2
CCN(CC)S(=O)(=O)c1ccc2c(c1)nc(SC(C)C(=O)NCC1CCCO1)n2CC (stereo not drawn)	1	-2	8	-1	0	nt	nt
COc1ccc(-c2[nH]nc3c2C(c2ccc(OC(=O)N4CCOCC4)cc2)C(C#N)=C(N)O3)cc1 (stereo not drawn)	-5	4	nt	3	14	nt	nt
Cc1cc2ncn(/N=C/c3ccc([N+](=O)[O-])s3)c2cc1C	nt	nt	33	5	nt	nt	nt
Cc1nnc(SCC(=O)Nc2ncc3c(n2)CC(c2ccccc2)CC3=O)s1 (stereo not drawn)	-23	1	11	35*	-8	-3	-6
SMILES	SENP6 inh	SENP7 inh	SENP8 block-1	HSP90 inh	SENP8 block-2	HSP90 inh confirm	FLuc counter
CSCCC(c1nnnn1C1CCCCC1)N1CCN(C/C=C/c2ccccc2)CC1 (stereo not drawn)	nt	nt	14	nt	nt	nt	nt
O=C(CCC1CCCC1)N1CCN(S(=O)(=O)c2ccc(Br)cc2)CC1	2	1	4	nt	-6	nt	nt
COc1ccc(CNC2CCCc3ccccc32)c(OC)c1 (stereo not drawn)	16	-17	11	4	-4	nt	nt
COc1cccc(CN2CCN(Cc3cc4ccccc4o3)CC2CCO)c1 (stereo not drawn)	15	-5	1	1	2	nt	nt
CCN(CC)c1ccc(NC(=O)c2ccc(Br)o2)cc1	-16	27	12	-6	13	nt	nt
COc1ccc(N(CC(=O)NCc2ccc(F)cc2)C(=O)Cn2nnc(-c3ccc(C)o3)n2)cc1OC	2	-5	6	49*	5	0	-3
CCOc1ccc(NC(=O)Nc2nnc(CC)s2)cc1	-17	-17	27	18*	-10	-2	-9
O=C(COc1ccc(Br)cc1Cl)NC(=S)Nc1ccccn1	-8	-3	8	32*	6	38*	32*
COc1ccc(NC(=O)OC(CN2CCCCC2)C(F)(F)F)cc1 (stereo not drawn)	5	0	9	18*	1	-4	-10
C/C(=N\Nc1ccc(C(=O)O)cc1)c1ccc(Br)cc1	39	20	5	46*	1	78*	67*
COc1ccc(S(=O)(=O)N2CCOCC2)cc1NC(=O)COC(=O)c1[nH]c(C)c(C(C)=O)c1C	7	-2	-2	nt	-8	nt	nt
C/C(=N\Nc1ccc(Cl)c(C(=O)O)c1)c1ccc(Br)s1	3	5	-1	22*	-3	1	-10
Cc1cc(NC(=O)COC(=O)c2c(C)nn(-c3ccccc3)c2C)no1	2	7	14	-1	7	nt	nt
Cc1c(/C(O)=C2/C(=O)C(=O)N(Cc3cccnc3)C2c2ccccn2)cnn1-c1ccccc1 (stereo not drawn)	-6	8	-18	75*	-6	24*	30*
O=C(COc1ccc(Cl)cc1Cl)NC(=O)N1CCCCC1	16	-12	20	28*	-19	37*	31*
COc1cccc(C(C#N)N2N=C(C)CC2(C)C)c1O (stereo not drawn)	-7	5	-7	-4	-3	nt	nt
O=c1cc(-c2ccccc2)oc2ccc(Cl)cc12	nt	nt	20	nt	nt	nt	nt
N/C(=N\NC(=O)Nc1ccccc1)c1ccccn1	-17	-8	32	32*	-8	9	-1
Cc1oc2cc3c(C(=O)N4CCCCC4)c(C)oc3cc2c1C(=O)N1CCCCC1	13	7	-2	74*	-5	68*	33*
COc1ccc(C(NC(=O)C2CCN(Cc3cc(OC)cc(OC)c3)CC2)c2ccccn2)cc1 (stereo not drawn)	nt	nt	14	nt	nt	nt	nt
CC(C)CNC(=O)C1CCCN1S(=O)(=O)c1ccc(Cl)cc1 (stereo not drawn)	-6	0	9	7	8	nt	nt
CN(C(=O)Nc1ccccc1)C1CCS(=O)(=O)C1 (stereo not drawn)	-10	-5	12	2	-11	nt	nt
COCCn1c(C)cc(C(=O)COC(=O)c2ccc(NC(=O)CC#N)cc2)c1C	8	4	-44	19*	-2	10	14*
COc1cc(/C=N/NS(=O)(=O)c2ccc(C)cc2)ccc1OCc1cccc(C(=O)O)c1	9	1	12	46*	12	1	-10
